Results on 6 molecules are retold here after PubChem BioAssay (NCI).

Test [1] is described as follows: NCI Yeast Anticancer Drug Screen. Data for the rad50 strain (AID 155).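 Also: 0% = growth of vehicle-only cultures of the same strain.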 To be noted: S. cerevisiae rad50 strain growth inhibition, hits give high values. The gist of the method: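 A DNA repair-deficient yeast mutant serves as the test organism; compound-induced growth inhibition is calculated against vehicle-treated cells.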
Test [2] in a line: NCI Yeast Anticancer Drug Screen. Data for the mec2-1 strain (AID 157). To be noted: S. cerevisiae mec2-1 strain, hits give high values. A digest of the protocol: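 Growth inhibition is read against vehicle-treated controls after compound exposure of the mec2-1 yeast strain, which is defective in DNA damage repair or cell cycle control.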
The nature of test [3]: NCI Yeast Anticancer Drug Screen. Data for the sgs1 mgt1 strain (AID 161).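 Also: 0% = growth of cultures given vehicle only.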 The following applies: S. cerevisiae sgs1 mgt1 strain, hits give high values. The gist of the method: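 Percent growth inhibition was derived by comparing compound-exposed mutant yeast with vehicle-exposed cultures. The strain carries alterations in DNA damage repair.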
Test [4] is described as follows: NCI Yeast Anticancer Drug Screen. Data for the cln2 rad14 strain (AID 165).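 Also: 0% = growth equal to vehicle treated cultures.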 To be noted: S. cerevisiae cln2 rad14 strain, hits give high values. The gist of the method:
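Growth inhibition, relative to vehicle-treated controls, is the read-out. The test organism is a yeast strain with defined genetic alterations, cln2 rad14.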

Test [5] is described as follows: NCI Yeast Anticancer Drug Screen. Data for the bub3 strain (AID 167). To be noted: S. cerevisiae bub3 mutant strain, hits give high values. A digest of the protocol: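 Inhibition values come from growth of compound-treated mutant yeast normalised to vehicle-treated controls.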
Test [6] in a line: NCI Yeast Anticancer Drug Screen. Data for the mlh1 rad18 strain (AID 175). The following applies: S. cerevisiae mlh1 rad18 strain growth inhibition, hits give high values. A digest of the protocol: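 Cells of a genetically altered yeast strain, deficient in DNA damage repair, were treated with compound. Their growth was then compared with that of vehicle-treated cultures to give inhibition.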

Setting [7] is: at 5.0 µM (retest, dose inferred, filed as 0.5).
The mark [8] stands for this setting: at 50.0 µM (retest, dose inferred, filed as 5.0).

About 79,000 compounds went through this panel and 15% of them were active in at least one assay; those are over-represented in the sample as a whole. Values without a mark were called inactive. Active and inactive are the calls of the source. Rule as the data show it: active = growth inhibition above about 70%; inactive = the rest.

For `N#CSC#CCCC#CSC#N`, the growth inhibition in test [1] (setting [7]) is 52%; in test [1] (setting [8]) it was 57%; in test [1] (at 50.0 µM), 92.5% (active); in test [2] (setting [7]) it was 43%; in test [2] (setting [8]), 55%; in test [2] (at 50.0 µM), 93.9% (active). Moreover, the growth inhibition was 100% (active) in test [3] (setting [7]); 100% (active) in test [3] (setting [8]); 94.2% (active) in test [3] (at 50.0 µM); 99% (active) in test [4] (setting [7]); 99% (active) in test [4] (setting [8]); 92.9% (active) in test [4] (at 50.0 µM). The growth inhibition in test [5] (setting [7]) was 100% (active); in test [5] (setting [8]) it was 98% (active); in test [5] (at 50.0 µM), 92.4% (active); in test [6] (setting [7]), 47%; in test [6] (setting [8]) it was 46%; in test [6] (at 50.0 µM), 88.9% (active).
`COC(=O)[C@@]12OC[C@]34[C@H]([C@@H](O)[C@@H]1O)[C@@]1(C)CC(=O)C(O)=C(C)[C@@H]1C[C@H]3OC(=O)[C@H](OC(=O)C(Cc1ccccc1)NC(=O)OC(C)(C)C)[C@@H]24` (stereo partly drawn): the growth inhibition in test [1] (setting [7]) is 24%; in test [1] (setting [8]), 73% (active); in test [1] (at 50.0 µM), 85.8% (active); in test [2] (setting [7]), 26%; in test [2] (setting [8]) it was 68%; in test [2] (at 50.0 µM) it was 79.2% (active). The growth inhibition is 27% in test [3] (setting [7]); 82% (active) in test [3] (setting [8]); 86.8% (active) in test [3] (at 50.0 µM); 33% in test [4] (setting [7]); 78% (active) in test [4] (setting [8]); 85.9% (active) in test [4] (at 50.0 µM). The growth inhibition in test [5] (setting [7]) was 31%; in test [5] (setting [8]) it was 80% (active); in test [5] (at 50.0 µM) it was 83.3% (active); in test [6] (setting [7]), 3%; in test [6] (setting [8]), 58%; in test [6] (at 50.0 µM) it was -65.6%.
For `O=C(CNC(=O)OCc1ccccc1)NNc1ccccc1Cl`, the growth inhibition is 95% (active) in test [1] (setting [7]); 98% (active) in test [1] (setting [8]); 98.7% (active) in test [1] (at 50.0 µM); 94% (active) in test [2] (setting [7]); 99% (active) in test [2] (setting [8]); 98.5% (active) in test [2] (at 50.0 µM). Besides, the growth inhibition in test [3] (setting [7]) was 98% (active); in test [3] (setting [8]) it was 99% (active); in test [3] (at 50.0 µM), 97.1% (active); in test [4] (setting [7]) it was 97% (active); in test [4] (setting [8]), 98% (active); in test [4] (at 50.0 µM) it was 98.7% (active). Further, the growth inhibition in test [5] (setting [7]) was 98% (active); in test [5] (setting [8]), 96% (active); in test [5] (at 50.0 µM) it was 99.2% (active); in test [6] (setting [7]), 98% (active); in test [6] (setting [8]), 99% (active); in test [6] (at 50.0 µM), 99.3% (active).
For the molecule `O=c1c2ccccc2sc2c1c(N(CCO)CCO)cc1ccccc12`, the growth inhibition is 45% in test [1] (setting [7]); 94% (active) in test [1] (setting [8]); 97.5% (active) in test [1] (at 50.0 µM); 6% in test [2] (setting [7]); 94% (active) in test [2] (setting [8]); 95.8% (active) in test [2] (at 50.0 µM). The growth inhibition is 12% in test [3] (setting [7]); 93% (active) in test [3] (setting [8]); 97.9% (active) in test [3] (at 50.0 µM); -7% in test [4] (setting [7]); 78% (active) in test [4] (setting [8]); 96.2% (active) in test [4] (at 50.0 µM). Also, the growth inhibition in test [5] (setting [7]) was -5%; in test [5] (setting [8]), 93% (active); in test [5] (at 50.0 µM), 96.8% (active); in test [6] (setting [7]), 19%; in test [6] (setting [8]) it was 95% (active); in test [6] (at 50.0 µM), 97.6% (active).
On to `CC(=O)c1c(-c2ccc(Cl)cc2)c(-c2ccc(Cl)cc2)nn(CCO)c1=O`, for which the growth inhibition was 12% in test [1] (setting [7]); 86% (active) in test [1] (setting [8]); 97.8% (active) in test [1] (at 50.0 µM); 4% in test [2] (setting [7]); 76% (active) in test [2] (setting [8]); 97.9% (active) in test [2] (at 50.0 µM). In addition, the growth inhibition is 2% in test [3] (setting [7]); 89% (active) in test [3] (setting [8]); 98.2% (active) in test [3] (at 50.0 µM); 3% in test [4] (setting [7]); 78% (active) in test [4] (setting [8]); 89.3% (active) in test [4] (at 50.0 µM). For the same molecule, the growth inhibition in test [5] (setting [7]) was 4%; in test [5] (setting [8]), 78% (active); in test [5] (at 50.0 µM), 92.1% (active); in test [6] (setting [7]), 4%; in test [6] (setting [8]) it was 80% (active); in test [6] (at 50.0 µM), 97.8% (active).
Consider `CC1C(C(=O)O)CC([N+](=O)[O-])C(Cl)C1[N+](=O)[O-]` (stereo not drawn), for which the growth inhibition in test [1] (setting [7]) was 13%; in test [1] (setting [8]), 60%; in test [1] (at 50.0 µM), 20.9%; in test [2] (setting [7]), -1%; in test [2] (setting [8]), 83% (active); in test [2] (at 50.0 µM), 87.4% (active). The growth inhibition in test [3] (setting [7]) is -5%; in test [3] (setting [8]) it was 26%; in test [3] (at 50.0 µM), 82.1% (active); in test [4] (setting [7]) it was 15%; in test [4] (setting [8]), 44%; in test [4] (at 50.0 µM) it was 35.4%. Further, the growth inhibition is 11% in test [5] (setting [7]); 88% (active) in test [5] (setting [8]); 74.7% (active) in test [5] (at 50.0 µM); 9% in test [6] (setting [7]); 93% (active) in test [6] (setting [8]); 54.6% in test [6] (at 50.0 µM).
